Screens as filed in PubChem BioAssay.
Most compounds without a hit are left out; they make up all but 19% or so of the library.
S-ASM inh = inhibitors of human secretory acid sphingomyelinase; placental ASM, HMU-PC fluorogenic substrate, 60 min; Potency, µM (highest dose often 57.5 µM), inactives show at the highest dose activity change, negative = inhibition, hits mostly inhibitors; P17405; 340,000 compounds, 0.006% hits; also: potency is read from the fitted curve at half-maximal effect
Target sequence (P17405 47-631 limits assumed): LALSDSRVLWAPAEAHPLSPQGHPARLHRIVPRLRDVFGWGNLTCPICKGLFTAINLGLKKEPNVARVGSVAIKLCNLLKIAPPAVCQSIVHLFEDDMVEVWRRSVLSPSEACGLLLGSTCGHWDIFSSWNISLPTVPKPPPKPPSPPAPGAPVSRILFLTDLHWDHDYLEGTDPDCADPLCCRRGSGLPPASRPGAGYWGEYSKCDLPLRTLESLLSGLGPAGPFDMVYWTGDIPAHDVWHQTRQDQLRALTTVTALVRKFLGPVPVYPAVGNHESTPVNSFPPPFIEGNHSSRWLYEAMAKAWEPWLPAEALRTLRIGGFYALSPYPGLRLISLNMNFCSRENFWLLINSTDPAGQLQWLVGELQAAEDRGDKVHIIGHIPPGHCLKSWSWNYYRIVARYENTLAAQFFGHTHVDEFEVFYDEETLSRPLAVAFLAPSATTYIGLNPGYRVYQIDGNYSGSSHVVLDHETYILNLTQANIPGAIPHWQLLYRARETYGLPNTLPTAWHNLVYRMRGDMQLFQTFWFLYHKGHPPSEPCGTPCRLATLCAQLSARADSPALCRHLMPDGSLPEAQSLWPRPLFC
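Human placenta-derived ASM enzyme was preincubated with compound for 10 minutes at room temperature, then given fluorogenic substrate HMU-PC0 (9 uM final) for 60 minutes at 37 °C; a pH 10 stop preceded fluorescence reading at Ex 386/Em 447 nm.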
HepG2 tox-1 = counter-screen for TGF-b inhibitors: cytotoxicity in HepG2 cells | AID 588856 | 410,000 compounds, 0.76% hits | Potency, µM (titrated, usually from 46.1 µM), for inactives: at the highest dose activity change, negative = cytotoxicity, hits mostly cytotoxic | HepG2 CAGA-GFP viability, ATP luminescence, 18 h; also: potency is read from the fitted curve at half-maximal effect
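CellTiter-Glo luminescence gave cytotoxicity after 18 hours at 37 degrees C. The cells were HepG2 CAGA-GFP in 1% FBS DMEM, stimulated with 500 pg/mL TGF-beta after compound addition. %Activity was normalised to no-cell wells (complete cell-killing) and DMSO (no toxicity), and curves were fitted and classified.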
TGFb SMAD3 inh = inhibitors of TGF-b signaling; HepG2 CAGA-GFP TGF-b/SMAD3 reporter, GFP fluorescence, 18 h; TGF-beta stimulated, 500 pg/mL final; Potency, µM (doses to about 46.1 µM), without a hit: top-dose activity, negative = inhibition, hits mostly inhibitors; 410,000 compounds, 1.2% hits; AID 588855; also: potency is read from the fitted curve at half-maximal effect; % is scaled to controls: 0 for no effect and ±100 for the full control effect; nearly all actives have a fitted effect of over 65% in size
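Inhibition of TGF-beta-driven CAGA-GFP reporter expression in HEPG2 cells is measured by cellular GFP fluorescence after 18 h stimulation with 500 pg/mL recombinant TGF-beta in 1% FBS medium at 37 degrees C.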
DT40 TDP1 CPT = growth inhibition of DT40 Tdp1-/-;hTDP1 cells with camptothecin (screen for TDP1 inhibitors). chicken DT40 Tdp1-/-;hTDP1 cells + 20 nM CPT, ATP luminescence, 48 h. Potency, µM (highest dose often 46.2 µM), inactives show at the top dose activity change, negative = growth inhibition, actives largely listed as inhibitors. 420,000 compounds, 12% hits. AID 686979; also: potency is read from the fitted curve at half-maximal effect; % is scaled to controls: 0 for no effect and ±100 for the full control effect; nearly all actives have a fitted effect of over 55% in size
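Cell growth measured by CellTiter-Glo luminescence after a minimum 48 h, 37 C compound exposure with 20 nM CPT in Tdp1-knockout DT40 cells stably expressing hTDP1, seeded 400/well; qHTS titration format.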
IL-1B inflam inh = inflammasome signaling inhibition, IL-1 beta readout; AID 743279; 360,000 compounds, 4.7% hits; activity change, % at 57.5 µM; THP-1 LPS/ATP IL-1B secretion, AlphaLISA, 16 h; active compounds read low; in the data active = activity change below about -50%; inconclusive = mostly about -30% to -49%; also: % is scaled to controls: 0 for no effect and ±100 for the full control effect
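Secreted IL-1B measured by AlphaLISA bead assay after 16 h compound exposure of THP-1 cells; compounds (final up to 57.5 uM) added 1 h before LPS (250 ng/mL) and ATP (1.25 mM) stimulation; lower signal means less secretion.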
TDP1 cell noCPT = qHTS for Inhibitors of human tyrosyl-DNA phosphodiesterase 1 (TDP1): qHTS in cells in absence of CPT | Potency, µM (series often up to 46.2 µM), for inactives: at the highest dose activity change, negative = growth inhibition, usual class: inhibitors | AID 686978, 2013 | 420,000 compounds, 15% hits | DT40 Tdp1-/- hTDP1 cells, no CPT, ATP luminescence, 48 h; also: potency is read from the fitted curve at half-maximal effect; % is scaled to controls: 0 for no effect and ±100 for the full control effect; nearly all actives have a fitted effect of over 55% in size
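Stably hTDP1-transfected Tdp1-null chicken DT40 cells were treated with library compounds minus camptothecin and grown for at least 48 hr at 37 °C, after which cellular ATP was quantified by luminescence.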
TGFb CAGA inh = TGF-b pathway inhibition, cherry-pick retest. AID 720534. 1,600 compounds, 63% hits. Potency, µM (top dose mostly 46.1 µM), without a hit: at the highest dose activity, negative = inhibition, usual class: inhibitors. HepG2 CAGA-GFP TGF-b reporter, GFP fluorescence, 18 h; cells stimulated with TGF-beta, 500 pg/mL. shares compounds with TGFb SMAD3 inh; also: potency is read from the fitted curve at half-maximal effect; % is scaled to controls: 0 for no effect and ±100 for the full control effect; nearly all actives have a fitted effect of over 65% in size
HepG2 tox-2 = toxic to HepG2 cells in TGF-b counterscreen; AID 720535; shares compounds with TGFb SMAD3 inh; 1,600 compounds, 27% hits; HepG2 CAGA-GFP viability, ATP luminescence, 18 h; cells stimulated with TGF-beta, 500 pg/mL; Potency, µM (highest dose often 46.1 µM), for inactives: top-dose activity, negative = cytotoxicity, actives largely listed as inhibitors; also: potency is read from the fitted curve at half-maximal effect; % is scaled to controls: 0 for no effect and ±100 for the full control effect; nearly all actives have a fitted effect of over 70% in size
CCL64 TGFb inh = orthogonal confirmation of TGF-b inhibitors in CCL64 cells; AID 720536; Potency, µM (titrated, usually from 46.1 µM), for the others: at the highest dose activity, negative = inhibition, actives largely listed as inhibitors; CCL64 CAGA-GFP reporter, TGF-b stimulated, GFP fluorescence, 18 h; 1,600 compounds, 41% hits; shares compounds with TGFb SMAD3 inh; also: potency is read from the fitted curve at half-maximal effect; nearly all actives have a fitted effect of over 65% in size
TGFb COP inh = TGF-b inhibition validated with COP promoter | shares compounds with TGFb SMAD3 inh | HepG2 COP-GFP TGF-b reporter, GFP fluorescence, 18 h; cells stimulated by added recombinant TGF-beta | 1,600 compounds, 3% hits | Potency, µM (top dose mostly 46.1 µM), for inactives: top-dose activity, negative = inhibition, most hits filed as inhibitors; also: potency is read from the fitted curve at half-maximal effect; nearly all actives have a fitted effect of over 70% in size
An asterisk follows results filed as active; ? = inconclusive; nt = no result shown; ! = repeats disagree; [ ] = dose if it differs, or a comment. Unless noted, calls follow the shape of the dose curve; as a rule, active = well fitted curve in the direction sought with a large enough effect; inconclusive = small, poorly fitted or top-dose-only effect, or another doubt; inactive = no such curve, though single readings can be large; an effect the other way counts as inactive or inconclusive.

SMILES | S-ASM inh | HepG2 tox-1 | TGFb SMAD3 inh | DT40 TDP1 CPT | IL-1B inflam inh | TDP1 cell noCPT | TGFb CAGA inh | HepG2 tox-2 | CCL64 TGFb inh | TGFb COP inh
CCC(C)Sc1cccc(-c2nc3cc(C)ccn3c2NC2CCCCC2)c1 (stereo not drawn) | 171.6% | -29.2% | 11.2µM* | 16.4µM* | -82.2*! | 14.6µM* | ? | ? | 18.4µM* | 40.4%
COc1cc(C2Oc3ccccc3C=C2[N+](=O)[O-])cc(OC)c1OC (stereo not drawn) | -3.8% | 5.62µM* | 3.16µM* | 3.26µM* | -103.5* | 2.59µM* | 20.6µM* | 18.4µM* | 4.11µM* | ?
CN(Cc1ccccc1)C(c1ccnc2ccccc12)c1nnnn1-c1ccc2c(c1)OCCO2 (stereo not drawn) | nt | nt | nt | ? | -16.0 | ? | nt | nt | nt | nt
COc1ccc(S(=O)(=O)Nc2ccc(F)c(F)c2)cc1Cl | -9.0% | -39.3% | 10µM* | ? | 11.3 | -25.4% | -19.4% | -6.2% | -10.7% | 7.1%
COc1cc(CN2CCC(C(=O)NC(c3ccc(F)cc3)c3ccc4ccccc4n3)CC2)cc(OC)c1 (stereo not drawn) | nt | 5.62µM* | 3.55µM* | 3.66µM* | -15.2 | 2.91µM* | ? | 14.6µM* | 8.2µM* | ?
Cc1ccc(C)c(S(=O)(=O)Nc2ccccc2C(=O)Nc2cc(C)on2)c1 | 76.5% | -36.1% | 7.94µM* | 16.4µM* | 34.3 | ? | ? | ? | ? | 22.3%
Cc1nn(C)cc1S(=O)(=O)NCc1ccc2c(c1)OCO2 | 0.2% | 8.5% | 25.4% | 8.2% | 0.4 | 15.2% | nt | nt | nt | nt
COc1ccc(NS(=O)(=O)c2ccc(OC)c(N(C)S(=O)(=O)c3ccc(Cl)cc3)c2)cc1 | -0.3% | -25.8% | 10µM* | 10.3µM* | -82.9* | 6.51µM* | 7.31µM* | ? | ? | 36.5%
Cc1ccc(CNC(=O)c2cc(C3CC3)nc3c2c(C)nn3-c2cccc(Cl)c2C)cc1 | nt | 4.6% | 0.0% | -8.1% | nt | -23.1% | nt | nt | nt | nt
COc1ccc(-c2noc(CC(=O)N(C)c3ccccc3F)n2)cc1 | nt | -16.1% | 24.5% | -18.0% | nt | ? | nt | nt | nt | nt
COc1ccc(C2C(C#N)=C(N)N(Nc3ccccc3)C3=C2C(=O)CC(C)(C)C3)cc1C (stereo not drawn) | 192.2% | -1.5% | 11.2µM* | -13.8% | ? | -15.5% | 20.6µM* | -24.8% | ? | 21.1%
COC(=O)c1cc(CNC(=O)c2ccccc2)cc(NC(=O)c2ccccc2OC)c1 | nt | nt | nt | 1.0%[9.04 µM] | nt | ? | nt | nt | nt | nt
CCc1c(C)sc(NC(=O)c2cc3nc(-c4ccc(OC)cc4)cc(C(F)(F)F)n3n2)c1C(=O)OC | nt | 1.2% | -0.5% | 5.0% | nt | -3.4% | nt | nt | nt | nt
O=C(NC(c1ccccc1)c1ccc2ccccc2n1)C1CCN(CCOc2ccc(Cl)cc2)CC1 (stereo not drawn) | nt | 11.2µM* | 7.08µM* | 23.1µM* | -100.3* | 16.4µM* | 6.51µM* | 5.17µM* | 3.66µM* | ?
CCc1ccccc1NC(=O)c1ccc2c(c1)N(Cc1cccc(Cl)c1)C(=O)c1ccccc1S2(=O)=O | nt | -4.2% | 2.3% | nt | nt | nt | nt | nt | nt | nt
CC1CCCC(C)N1C(=O)Cn1cc(/C=C2/C(=O)Nc3ccccc32)c2ccccc21 (stereo not drawn) | -27.9% | -16.8% | 6.31µM* | 18.4µM* | -54.6* | 20.6µM* | ? | -20.9% | ? | 2.1%
CCC1=Nc2cc(C(=O)NCC3CCCO3)ccc2Sc2ccc(Br)cc21 (stereo not drawn) | -8.7% | -15.9% | 11.2µM* | 3.66µM* | 101.5 | 3.26µM* | 18.4µM* | -1.5% | ? | 4.4%
COCCN(C(=O)CCCc1nc2ccccc2s1)c1c(N)n(CC(C)C)c(=O)[nH]c1=O | 140.4% | 1.0% | 20.5% | -2.7% | 37.9 | 11.2% | nt | nt | nt | nt
Cc1csc(NC(=O)c2cc(C)on2)n1 | 6.9% | 7.8% | 9.9% | 2.1% | -2.7 | 5.2% | nt | nt | nt | nt
Cc1cccc2cc(CN(CC3CCCO3)C(=O)c3ccccc3F)c(N(C)C)nc12 (stereo not drawn) | nt | nt | nt | -0.8%[9.04 µM] | nt | -14.7% | nt | nt | nt | nt
CC1CCN(c2ccc([N+](=O)[O-])cc2C(=O)NCC2CCCO2)CC1 (stereo not drawn) | -1.5% | -29.7% | -18.3% | -21.9% | 27.6 | -16.4% | nt | nt | nt | nt
O=C(Nc1ccc(Cl)cc1)N(Cc1nc2ccccc2c(=O)[nH]1)Cc1cccs1 | ? | 7.6% | 10µM* | ? | ? | 20.6µM* | 20.6µM* | ? | ? | 38.5%
COc1cc(C(=O)NCC(c2ccc(F)cc2)N2CCOCC2)ccc1OCc1ccccc1Cl (stereo not drawn) | nt | -16.0% | 20µM* | ? | -59.9* | ? | ? | ? | ? | 67.8%
COC(=O)C1CCC(=O)N1C(c1ccc(OC)cc1)c1cc(OC)c(OC)c(OC)c1 (stereo not drawn) | 3.4% | 2.2% | 2µM* | 1.46µM* | 26.3 | 1.3µM* | ? | -2.1% | 5.8µM* | ?
